HTR5A inv ctr = counter-screen for OPRM1-OPRD1 inverse agonists: human HTR5A inverse agonism | HTR5A cell line, luminescence | inhibition, % at 9.3 µM | 0.083% of 340,000 active; in the data active means inhibition mostly above about 23%, no sharp cut-off; inactive means mostly below about 18%;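 further: 0% = cells with DMSO and 100% = no-cell wells with DMSO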
MOR-DOR ag-1 = agonists of human mu-delta opioid receptor heterodimerization. P35372+P41143. cells, OPRM1-OPRD1 heterodimerization, luminescence. activation, % at 9.3 µM. 0.3% of 340,000 active;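 further: 0% = vehicle-treated cells and 100% = reference agonist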
Target sequence (P35372 whole entry, looked up): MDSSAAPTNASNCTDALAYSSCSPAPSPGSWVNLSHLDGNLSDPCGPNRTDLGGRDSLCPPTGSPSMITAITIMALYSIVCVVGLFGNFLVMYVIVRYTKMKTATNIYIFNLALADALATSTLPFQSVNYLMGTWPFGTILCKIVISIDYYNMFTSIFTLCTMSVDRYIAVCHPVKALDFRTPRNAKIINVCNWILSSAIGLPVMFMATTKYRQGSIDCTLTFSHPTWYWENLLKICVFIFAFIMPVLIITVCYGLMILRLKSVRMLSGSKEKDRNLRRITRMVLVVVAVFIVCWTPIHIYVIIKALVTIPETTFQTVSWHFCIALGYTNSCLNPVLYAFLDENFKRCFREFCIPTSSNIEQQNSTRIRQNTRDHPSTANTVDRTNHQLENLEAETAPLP
Target sequence (P41143 whole entry, looked up): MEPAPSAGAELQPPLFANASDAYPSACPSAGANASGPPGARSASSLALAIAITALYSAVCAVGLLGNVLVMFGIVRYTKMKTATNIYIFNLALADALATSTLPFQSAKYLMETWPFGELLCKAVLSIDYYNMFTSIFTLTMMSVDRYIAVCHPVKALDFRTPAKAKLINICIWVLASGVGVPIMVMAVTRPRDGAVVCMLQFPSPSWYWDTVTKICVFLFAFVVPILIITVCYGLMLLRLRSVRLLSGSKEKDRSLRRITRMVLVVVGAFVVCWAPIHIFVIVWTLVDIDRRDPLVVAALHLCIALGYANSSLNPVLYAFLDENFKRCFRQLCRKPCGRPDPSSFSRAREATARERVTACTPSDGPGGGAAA
HTR5A ag = HTR5A agonism, opioid heterodimer counter-screen | HTR5A agonist assay, luminescence, cell-based | 0.61% of 340,000 active | activation, % at 9.3 µM | AID 504692 | P47898; in the data active means activation mostly above about 9.5%, no sharp cut-off; inactive means mostly below about 7.6%;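 further: 0% = cells with vehicle only and 100% = reference agonist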
OPRM1-OPRD1 inv = inverse agonist of human OPRM1-OPRD1 heterodimerization; AID 504357; 0.21% of 340,000 active; cell-based MOR-DOR heterodimer luminescence, inverse agonism; P35372+P41143; inhibition, % at 9.3 µM; in the data active means inhibition above about 22%, passing the limit was not always enough;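 further: 0% = cells with DMSO and 100% = wells without cells with DMSO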
MOR-DOR ag-2 = counter-screen for HTR5A agonists: OPRM1-OPRD1 heterodimerization agonism; shares compounds with HTR5A ag; AID 504913; activation, % at 9.3 µM; 13% of 800 active; U2OS counter-screen cells, complementation luminescence, 3 h
HTR5A ag conf = HTR5A (human) agonism, confirmation | shares compounds with HTR5A ag | HTR5A agonist cell assay, luminescence | activation, % at 9.3 µM | 17% of 800 active | AID 504915; in the data active means activation above about 17%;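 further: 0% = cells with vehicle only and 100% = full reference agonist response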
The depositor's hits bear a star; x = not tested or not shown; ! = not confirmed by another sample. Hits are enriched below; roughly 1.1% of the tested compounds scored in any of these assays. Unless noted, no stated cut-off is given here; in the data, active means activation above about 18%; inactive means the rest.

SMILES	HTR5A inv ctr	MOR-DOR ag-1	HTR5A ag	OPRM1-OPRD1 inv	MOR-DOR ag-2	HTR5A ag conf
O=C(COC(=O)[C@@H]1CCCN1S(=O)(=O)c1ccccc1F)NCc1ccc2c(c1)OCO2	-43.5	-3.0	17.1*	11.8	1.1	5.2
Cc1ccc(C(=O)COC(=O)CNC(=O)Cc2ccccc2)cc1	-19.3	-3.5	1.8	19.1	x	x
O=C(CSc1ccccc1)NCC1(N2CCCCC2)CCCCC1	-8.3	-1.1	16.9*	6.2	23.2*	5.5
Cc1ccc(NC(=O)CNCc2ccccc2)c(Br)c1	0.0	3.6	0.0	-16.6	x	x
CCN(CC)CCNC(=O)c1ccc(NC(=O)COc2ccc3c(c2)CCC3)cc1	-41.4	-1.9	17.0*	7.8	3.3	7.4
O=C1c2cccnc2C(=O)N1CO	5.0	-2.9	3.5	12.2	x	x
S=C(NNc1ccnc2cc(Cl)ccc12)Nc1ccccc1Cl	-28.7	4.5	1.9	-23.4	x	x
O[C@@H]1C2CCCC1[C@]1(O)CCCCC1C2 (stereo not given in full)	-46.9	-3.8	18.7*	16.1	1.0	1.7
CSc1ccc(/C=C2\C(=N)N3N=C(CC(=O)N4CCCCC4)SC3=NC2=O)cc1	6.9	-2.7	-1.9	13.7	x	x
Cc1ccc2nc(-c3ccccc3O)c(Nc3ccc4c(c3)OCCO4)n2c1	-54.5	-0.1	20.4*	0.5	3.9	37.0*
O=C(NCc1ccccn1)C(=O)NCC1OCCCN1S(=O)(=O)c1cc(F)ccc1F (stereo not given)	11.4	-2.3	1.5	12.5	x	x
Cc1ccc(-n2ncc3c(NCc4ccc5c(c4)OCO5)ncnc32)c(C)c1	-10.5	1.3	14.5*	-6.5	0.8	2.9
CCCCN(CC)C(=S)Nc1ccc2nc(N3CCN(C)CC3)cc(C)c2c1	4.1	-1.5	2.6	7.5	x	x
C/C(=N/NS(=O)(=O)c1ccc(C)cc1C)c1c[nH]c2ccccc12	-67.3	0.0	18.4*	0.0	2.8	6.6
COc1cc(CN2CCN(Cc3ccc([N+](=O)[O-])cc3)CC2)c([N+](=O)[O-])cc1OC	-15.7	2.5	14.8*	-11.4	1.8	-0.7
COc1ccc(CCNS(=O)(=O)c2ccc(OC)c(OC)c2)cc1OC	-47.7	-1.3	17.2*	6.5	1.9	-3.4
CCn1c(C)nc2cc(C(=O)N/N=C/c3ccc(OC)c(O)c3)ccc21	-27.0	0.1	14.4*	-0.6	0.0	-1.2
Cc1nc2cc(NC(=O)N3c4ccccc4CC3C)ccc2n1C (stereo not given)	-57.9	-2.5	22.4*	14.1	0.9	24.4*
Cc1cccc(C(=O)O/N=C2\CCSc3ccc(C)cc32)c1	9.5	1.6	15.4*	-7.8	7.2	41.2*
O=C(NCCc1ccccc1)C(c1cccs1)N(C(=O)c1csnn1)C1CC1 (stereo not given)	5.0	-2.1	-1.9	11.3	x	x
Oc1ccc(C2CNCCc3c2cc(O)c(O)c3Cl)cc1 (stereo not given)	9.1	0.3	32.3*!	-1.6	1.7	56.0*
Cc1ccc(O)c(C(=O)/C=C/c2ccc3c(c2)OCCO3)c1	-38.3	-1.1	16.0*	5.5	3.4	10.1
O=C(CCN1C(=O)/C(=C/c2ccccc2)SC1=S)NCCCN1CCOCC1	-23.4	2.2	8.2	-14.0	x	x
O=C(CSc1nnc(-c2ccccc2O)o1)N1CCOCC1	7.8	-0.4	-2.7	2.7	x	x
Cc1cccc(NC(=O)NC2(C(=O)NCc3ccco3)CCCCC2)c1	-12.9	0.1	-1.8	-0.8	x	x
SMILES	HTR5A inv ctr	MOR-DOR ag-1	HTR5A ag	OPRM1-OPRD1 inv	MOR-DOR ag-2	HTR5A ag conf
Cc1ccc(C)c(Cn2c(=O)n(C)c(=O)c3sccc32)c1	1.1	0.4	-0.3	-2.1	x	x
Oc1ccc(N2CCN(c3ncnc4sc(-c5ccccc5)cc34)CC2)cc1	-21.0	8.5	25.7*	-41.2	-2.0	-1.0
CCOc1ccccc1-c1noc(CCCC(=O)NC2CCCCC2)n1	6.7	-1.7	-2.8	9.7	x	x
O=c1[nH]cnc(O)c1C(c1ccc2c(c1)OCO2)c1c(O)nc[nH]c1=O	-3.4	-1.6	16.7*	8.5	0.3	2.2
Cc1ccc(C(=O)O/N=C2\CCSc3ccc(C)cc32)cc1	-88.9	0.1	37.3*	-0.7	1.9	0.9
COc1cc(NC(=O)CSc2nc3c(c(=O)n(C)c(=O)n3C)n2C)cc(OC)c1	0.4	-1.0	-0.2	6.3	x	x
Cc1ccc2nc(-c3ccc(O)cc3)c(Nc3ccc4c(c3)OCCO4)n2c1	-166.5	2.5	22.4*	-13.5	1.1	57.9*
CC(c1ccc(O)cc1)(c1ccc(O)cc1)c1ccc(CCBr)cc1	-53.4	-1.4	14.9*	6.5	7.3	3.2
COc1cc(C2C=C(Nc3ccccc3)C(=O)N2c2ccccc2)ccc1O (stereo not given)	14.4	-0.2	-5.4	1.5	x	x
CCc1ccc(C(=O)NNc2cc(Cl)cc(Cl)c2)cc1	-8.0	3.2	-0.8	-16.2	x	x
CC(C)c1ccc(Nc2nnc(SCC(=O)NCC3CCCO3)s2)cc1 (stereo not given)	8.2	-3.0	-2.3	15.6	x	x
CCCCCc1ccc(C(=O)CCCC)c(=S)[nH]1	-130.0	-1.6	29.4*	7.3	5.8	12.6
CCOc1nc(CC(C)C)c2c(c1C#N)CC(C)(C)OC2	2.9	4.3	16.2*	-23.0	6.0	-0.7
O=C(CSc1ccc2ccccc2n1)c1ccc2c(c1)OCO2	-121.5	0.2	39.7*	-1.0	4.5	52.8*
CC(C)(C)C1CCC(=NNc2nc3ccccc3[nH]2)CC1 (stereo not given)	1.5	-1.2	-0.6	6.8	x	x
CCOC(=O)C1(Cc2cccc(OC)c2)CCCN(Cc2cc(C(C)C)n[nH]2)C1 (stereo not given)	-20.5	0.2	15.7*	-1.1	3.3	38.3*
O=C(Nc1nnc(SCc2ccc(Cl)cc2)s1)C1CCCO1 (stereo not given)	-53.8	-1.5	21.2*	8.6	0.8	-1.1
NC(=O)/C=C/C(=O)Nc1ccc(Cl)cc1	-1.7	-2.9	0.7	13.4	x	x
CC(=O)CCc1ccc(OCCCOc2cccc3cccnc23)cc1	-19.3	2.1	22.9*	-10.6	0.8	13.3
COc1ccc(OC)c(NC(=O)c2cc(OC(C)=O)cc(C(=O)Nc3cc(OC)ccc3OC)c2)c1	-68.0	3.0	18.4*	-14.2	-0.1	-3.7
O=C(Nc1ccccc1)c1ncoc1-c1ccc(Cl)cc1	-50.2	2.7	19.3*	-13.6	2.1	1.6
N#CC1(NC(=O)COc2ccc3ccc(=O)oc3c2)CCCCC1	-6.9	-0.6	2.5	3.9	x	x
O=C(CNS(=O)(=O)c1ccc(Cl)cc1)N1CCN(c2ccc(F)cc2)CC1	-5.6	4.0	2.2	-16.1	x	x
COc1ccc(NC(=O)CSc2n[nH]c(-c3ccccn3)n2)cc1	-2.0	-2.9	0.7	15.5	x	x
O=c1c(Br)c(NCc2ccccc2)cnn1-c1ccc(F)cc1	-29.5	-1.5	6.0	7.5	x	x
Cc1ccc2nc(NC(=O)CS(=O)(=O)Cc3ccccc3)sc2c1	8.9	2.8	-3.3	-15.0	x	x
COc1ccc(C(CCN(Cc2ccc(OC)c(OC)c2)C(C)=O)c2ccccc2)cc1 (stereo not given)	9.9	-1.1	-3.7	7.8	x	x

Compound activity as filed in PubChem.
